# ± gives the standard deviation of the averaged measurements.
# Tests used:
# DLD1 [1] = test: cell viability (CellTiter-Glo) relative to plate median (fraction of plate median); higher = more viable cells; settings: 5 µM; treatment time 24 h; reporter: 7TFP
# In short: (§1)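 Colorectal cancer lines with stably integrated lentiviral TCF/Wnt firefly luciferase reporters received library compounds at a final 5 µM, 24 h after seeding into 384-well plates, for a 24 h exposure. Reported figures are plate-median-normalised firefly luciferase or CellTiterGlo luminescence per well. They average two independent replicates.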
# HCT116 = test: as above; settings: 5 µM; treatment time 24 h; reporter: TCF4/Wnt
# In short: as §1
# SW480 [2] = test: as above; settings: 5 µM; treatment time 24 h; reporter: 7TFP
# In short: as §1
# DLD1 [3] = test: TCF/Wnt firefly luciferase reporter signal relative to plate median (fraction of plate median); higher = higher Wnt reporter signal; settings: 5 µM; treatment time 24 h; reporter: 7TFP
# In short: as §1
# SW480 [4] = test: as above; settings: 5 µM; treatment time 24 h; reporter: 7TFP
# In short: as §1
SMILES,cell viability (DLD1 [1]),cell viability (HCT116),cell viability (SW480 [2]),TCF/Wnt firefly luciferase reporter signal (DLD1 [3]),TCF/Wnt firefly luciferase reporter signal (SW480 [4])
NS(=O)(=O)c1cc2c(cc1Cl)NC(C(Cl)Cl)NS2(=O)=O (stereo not given),0.977 ± 0.047,1.06 ± 0.078,0.973 ± 0.0028,1.11 ± 0.29,0.991 ± 0.013
CC(=O)OCC(=O)[C@H]1CC[C@H]2[C@@H]3CCC4=CC(=O)CC[C@]4(C)[C@H]3CC[C@]12C,0.952 ± 0.082,0.961 ± 0.13,0.974 ± 0.0014,1.11 ± 0.05,0.93 ± 0.059
OCCc1ccccc1,0.986,0.995 ± 0.05,0.959 ± 0.03,1.16 ± 0.085,1.12 ± 0.092
CNC[C@H](O)c1cccc(O)c1,1.02 ± 0.033,1.09 ± 0.064,0.955 ± 0.062,1.02 ± 0.13,1.075 ± 0.0071
CC1(C)C2CC(=O)O[C@@]3(C)C4=CC(=O)O[C@@H](c5ccoc5)[C@]4(C)CCC3[C@@]2(C)C=C[C@H]1O (stereo not given in full),0.95 ± 0.065,1.03 ± 0.047,0.993 ± 0.024,1.05 ± 0.11,1.04 ± 0.16
CCCCCCCCCCCCCCCCCCOCC(O)CO (stereo not given),0.991 ± 0.084,0.989 ± 0.073,1.02 ± 0.021,1.035 ± 0.0071,1.01 ± 0.09
COC(=O)c1c(C)cc(OC(=O)c2c(C)cc(O)c(C=O)c2O)c(C)c1O,1.06 ± 0.021,1.07 ± 0.092,1.06 ± 0.064,1 ± 0.14,1.04 ± 0.028
C[N+]1(C)[C@@H]2CC[C@H]1C[C@@H](OC(=O)C(O)c1ccccc1)C2 (stereo not given in full),1.08 ± 0.035,0.941 ± 0.079,1.085 ± 0.0071,1.1 ± 0.042,1.01 ± 0.15
N=C1C=CC(=C(c2ccc(N)cc2)c2ccc(N)cc2)C=C1,0.908 ± 0.046,0.873 ± 0.0028,0.829 ± 0.053,0.923 ± 0.057,0.819 ± 0.14
CCN(CC)CCCC(C)Nc1ccnc2cc(Cl)ccc12 (stereo not given),1.05 ± 0.096,1.04 ± 0.12,1.05 ± 0.028,0.974 ± 0.024,1.045 ± 0.0071
O=C1c2c(O)cccc2C([C@@H]2O[C@H](CO)[C@@H](O)[C@H](O)[C@H]2O)c2cc(CO)cc(O)c21 (stereo not given in full),1.05 ± 0.1,1.1 ± 0.078,1.015 ± 0.0071,1.2 ± 0.021,1.07 ± 0.05
CCCCC(CC)CN1CN(CC(CC)CCCC)CC(C)(N)C1 (stereo not given),0.96 ± 0.071,0.988 ± 0.032,0.985 ± 0.0028,1.01 ± 0.048,0.997 ± 0.018
Oc1cc2c(cc1O)C1c3ccc(O)c(O)c3OCC1(O)C2 (stereo not given),1.03 ± 0.028,1.04 ± 0.028,1 ± 0.023,0.944 ± 0.035,1.04 ± 0.035
NC(=O)CC[C@H](N)C(=O)O,1.02 ± 0.014,0.923 ± 0.11,1.02 ± 0.069,1.02 ± 0.14,1.07 ± 0.064
O=C(O)c1ccccc1,1.06 ± 0.096,1.02 ± 0.021,1.02 ± 0.014,1.12 ± 0.071,0.951 ± 0.037
CC(=O)C1=C(O)C=C2Oc3c(C(C)=O)c(O)c(C)c(O)c3C2(C)C1=O (stereo in doubt),0.995 ± 0.035,1.04 ± 0.028,0.968 ± 0.018,1.2 ± 0.13,0.973 ± 0.052
C=C1C(=O)[C@]23[C@H](CC[C@@H]1[C@@H]2O)[C@]12CO[C@@]3(O)[C@H](O)[C@H]1C(C)(C)CC[C@@H]2O,0.931 ± 0.058,1.12 ± 0.19,1.045 ± 0.0071,0.876 ± 0.015,0.731 ± 0.035
CC(=O)NCC(=O)c1c[nH]c2ccccc12 [N-Acetyl-beta-oxotryptamin],1.02 ± 0.048,0.983 ± 0.095,0.982 ± 0.013,1.11 ± 0.085,0.932 ± 0.052
CC1(C)O[C@H]2[C@H](O)C[C@](O)(C(N)=O)C[C@H]2O1,1.08 ± 0.035,1.17 ± 0.15,1.09 ± 0.021,1.07 ± 0.15,0.916 ± 0.055
COc1cc(CO)cc2c1C(=O)c1c(O)cc(O)cc1C2=O [Carviolin],0.883 ± 0.19,0.93 ± 0.018,0.99 ± 0.0014,0.811 ± 0.1,0.963 ± 0.044
CC1(C)S[C@@H]2[C@H](NC(=O)[C@H](C(=O)O)c3ccsc3)C(=O)N2[C@H]1C(=O)O,1.09 ± 0.092,1.045 ± 0.0071,1.03 ± 0.052,0.871 ± 0.069,1.075 ± 0.0071
CO/N=C(\C(=O)N[C@@H]1C(=O)N2C(C(=O)OCOC(=O)C(C)(C)C)=C(/C=C\c3scnc3C)CS[C@H]12)c1csc(N)n1,1.025 ± 0.0071,0.985 ± 0.0042,0.901 ± 0.0071,0.809 ± 0.029,0.854 ± 0.14
CCCCOc1cc(C(=O)NCCN(CC)CC)c2ccccc2n1,0.973 ± 0.011,0.926 ± 0.1,0.984,0.831 ± 0.05,0.964 ± 0.045
CC(=O)O[C@@H]1C[C@H]2C(C)(C)C(=O)C=C[C@]2(C)[C@H]2CC[C@@]3(C)[C@H](c4ccoc4)OC(=O)[C@H]4O[C@]43[C@@]21C,1.01 ± 0.025,1.07 ± 0.042,0.97 ± 0.018,1.19 ± 0.05,1.11 ± 0.028
C[C@]12CCC(=O)C=C1CC[C@@H]1[C@@H]2[C@@H](O)C[C@@]2(C)[C@H]1CC[C@]2(O)C(=O)COP(=O)(O)O,0.949 ± 0.0099,0.974 ± 0.065,0.969 ± 0.03,1.01 ± 0.025,1.07 ± 0.014
CN(C)CCOc1ccc(/C(=C(/CCCl)c2ccccc2)c2ccccc2)cc1,0.947 ± 0.034,1.02 ± 0.062,0.977 ± 0.047,0.962 ± 0.12,1.05 ± 0.073
O=[N+]([O-])c1cccc2c(Br)[nH]nc12,0.994 ± 0.0057,1.02 ± 0.021,0.957 ± 0.034,0.984 ± 0.037,0.967 ± 0.13
NC(N)=O,1.03 ± 0.014,0.988 ± 0.088,0.999 ± 0.044,0.898 ± 0.0028,0.934 ± 0.076
COc1ccc(CC(=O)c2ccc(O)cc2O)cc1,0.962 ± 0.054,0.955 ± 0.14,0.995 ± 0.036,1.13 ± 0.057,1.07 ± 0.078
C[n+]1c2cc(N)ccc2cc2ccc(N)cc21,1.05 ± 0.014,0.951 ± 0.084,1.08 ± 0.042,1.4 ± 0.27,1.01 ± 0.08

# — the supplement of paper PMC6522484
